Here are results for 36 compounds from PubChem BioAssay.

The list shows a part of the results. Activity calls are given as the source filed them. Unless noted, no rule for the calls is given here.

Test [1] in a line: apoptosome-driven caspase-3 activation blockers – biochemical, fluorescence, DEVD-Rh110, 20 µM, confirmation (AID 504614;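 active = mean inhibition of at least 40% at 20 µM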;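 also: plate controls were DMSO wells for no effect and DEVD-CHO caspase inhibitor control wells for full effect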). The settings on record: reconstituted apoptosome, caspase-3 DEVD-Rh110 fluorescence; at 20 µM; stronger effect = higher value.
Test [2] can be described thus: detection-step artefacts after completed caspase reaction – biochemical, fluorescence, Rh110, 20 µM, artefact control for Apaf-1 inhibitor project, confirmation (AID 504615;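 active = signal rise of 40% or more at 20 µM, treated as a fluorescence artifact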). The settings on record: quenched caspase reaction, at 20 µM, stronger effect = higher value.
A short description of test [3]: fluorescence interference of Apaf-1 inhibitor hits, dose response, artefact control for Apaf-1 inhibitor project (AID 588538). The settings on record: fluorescence interference counterscreen, Apaf-1 assay format. For orientation: Counterscreens check selectivity or assay interference.
Test [4] addresses PEG-3 (UniProt Q6IN02). Put plainly: inhibition of PEG-3 promoter-driven reporter – cell-based, HeLa, luciferase, CREF/GAPDH counter-screen panel, dose response (AID 624167). The settings on record: HeLa PEG-Prom luciferase reporter, overnight, CREF/GAPDH counter-screens; run 1, dose range 1, at 100 µM (top of the series).
In test [5] the target is PEG-3 (UniProt Q6IN02). The description is as above. The settings on record: HeLa PEG-Prom luciferase reporter, overnight, CREF/GAPDH counter-screens; run 2, dose range 1, at 100 µM (top of the series). (Reporter assays use an easily measured gene product as a stand-in for the process of interest.)
Sequence of PEG-3 (Q6IN02 whole entry, looked up): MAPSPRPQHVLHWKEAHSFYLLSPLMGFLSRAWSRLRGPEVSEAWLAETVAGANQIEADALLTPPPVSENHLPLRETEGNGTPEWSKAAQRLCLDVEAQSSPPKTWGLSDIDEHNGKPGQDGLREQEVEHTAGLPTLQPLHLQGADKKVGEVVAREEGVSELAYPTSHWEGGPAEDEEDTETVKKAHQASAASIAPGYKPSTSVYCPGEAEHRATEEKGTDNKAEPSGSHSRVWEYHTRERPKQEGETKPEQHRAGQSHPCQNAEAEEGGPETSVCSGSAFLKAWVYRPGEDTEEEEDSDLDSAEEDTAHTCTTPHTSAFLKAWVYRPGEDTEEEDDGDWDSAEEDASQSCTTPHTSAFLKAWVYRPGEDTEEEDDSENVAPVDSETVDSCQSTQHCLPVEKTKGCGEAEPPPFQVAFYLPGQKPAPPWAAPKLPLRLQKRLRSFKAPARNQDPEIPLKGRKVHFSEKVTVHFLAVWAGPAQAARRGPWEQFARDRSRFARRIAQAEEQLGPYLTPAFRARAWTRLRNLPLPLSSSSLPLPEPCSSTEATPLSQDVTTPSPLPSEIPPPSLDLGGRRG
Test [6] can be described thus: inhibition of PEG-3 promoter luciferase signal – cell-based, HeLa, luciferase reporter, single concentration, confirmation (AID 602417;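 active = at 20 µM dose, 40% or more inhibition averaged across four replicates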). The settings on record: HeLa PEG-Prom luciferase reporter, luminescence, overnight; at 20 µM; stronger effect = higher value.
The target of test [7] is Carboxy-terminal domain RNA polymerase II polypeptide A small phosphatase 1 (Homo sapiens) (UniProt Q9GZU7). Nature of the test: SCP1 melting temperature change from compounds – biophysical, differential scanning fluorimetry, orthogonal assay for Scp-1 inhibitor project, confirmation (AID 540329;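 active = substances whose mean melting-temperature shift, as a percentage of the reference inhibitor's shift, reaches about 5.3%, limit read from the data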;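 also: 0% = Tm of DMSO wells and 100% = Tm with sodium orthovanadate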). The settings on record: Recombinant SCP1, Sypro Orange thermal shift Tm; at 40 µM; stronger effect = higher value. On the technique in general: Differential scanning fluorimetry follows unfolding on heating by fluorescence.
Sequence of Carboxy-terminal domain RNA polymerase II polypeptide A small phosphatase 1 (Homo sapiens) (Q9GZU7 76-261 limits assumed): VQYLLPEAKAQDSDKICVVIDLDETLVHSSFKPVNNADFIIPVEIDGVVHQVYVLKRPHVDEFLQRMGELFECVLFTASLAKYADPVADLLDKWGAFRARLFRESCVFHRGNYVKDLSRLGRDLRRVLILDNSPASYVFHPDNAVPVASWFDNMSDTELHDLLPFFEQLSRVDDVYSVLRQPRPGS

Test [8] can be described thus: NF-kB reporter suppression in CF airway cells – cell-based, GFP fluorescence, single concentration, confirmation (AID 602472; in the data active = inhibition above about 40%;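 also: stimulus PAF is a Pseudomonas aeruginosa filtrate and not platelet activating factor; plate controls were DMSO wells with stimulus for no effect and unstimulated DMSO wells for full effect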). The settings on record: KKLEB CF airway cells, PAF-induced NF-kB-GFP fluorescence, overnight; at 5 µM; stronger effect = higher value.
Test [9] can be described thus: Brca1-Bard1 BiLC signal decrease – luminescence, single concentration, counter-screen for Mdm2/MdmX interaction inhibitor project, confirmation (AID 504668). The settings on record: Brca1/Bard1 bimolecular luciferase complementation counterscreen, at 8 µM, stronger effect = higher value.
In test [10] the target is Tumor necrosis factor receptor superfamily member 10B (Homo sapiens) (UniProt O14763). Put plainly: viability loss of caspase-8 NB7 cells with TRAIL – with/without TRAIL, luminescence panel, confirmation (AID 651596; in the data active = activity above about 50%). The settings on record: NB7 neuroblastoma + caspase-8, TRAIL sensitization, NB7 Caspase-8, with TRAIL, mean of runs, at 10 µM, stronger effect = higher value.
Sequence of Tumor necrosis factor receptor superfamily member 10B (Homo sapiens) (O14763 whole entry, looked up): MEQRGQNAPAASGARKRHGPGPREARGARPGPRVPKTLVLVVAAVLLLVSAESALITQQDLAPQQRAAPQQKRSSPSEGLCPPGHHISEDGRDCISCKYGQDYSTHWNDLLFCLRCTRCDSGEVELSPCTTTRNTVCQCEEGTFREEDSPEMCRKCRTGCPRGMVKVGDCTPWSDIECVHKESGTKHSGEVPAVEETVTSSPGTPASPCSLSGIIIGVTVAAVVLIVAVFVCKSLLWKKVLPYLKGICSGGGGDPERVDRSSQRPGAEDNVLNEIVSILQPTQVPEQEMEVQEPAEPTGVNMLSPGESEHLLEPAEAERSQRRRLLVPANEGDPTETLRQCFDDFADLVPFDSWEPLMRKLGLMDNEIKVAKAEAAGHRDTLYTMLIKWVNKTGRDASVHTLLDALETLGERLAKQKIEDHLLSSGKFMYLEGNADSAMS
Experiment in test [11]: as above
The settings on record: NB7 neuroblastoma + caspase-8, without TRAIL, NB7 Caspase-8, without TRAIL, mean of runs, at 10 µM.

Test [12] relates to Rat fibroblasts (CREF). Nature of the test: inhibition of PEG-3 promoter-driven reporter – cell-based, HeLa, luciferase, CREF/GAPDH counter-screen panel, dose response (AID 624167). The settings on record: CREF/GAPDH counter-screens; run 1, dose range 1, at 100 µM (top of the series).
The subject of test [13] is Rat fibroblasts (CREF). Described as above. The settings on record: CREF/GAPDH counter-screens; run 2, dose range 1, at 100 µM (top of the series).
Test [14] can be described thus: HIF-2a driven luciferase blockers, single dose – luminescence, 786-0 RCC cells, confirmation (AID 651580;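 active = mean inhibition across four replicates of at least 40 percent at the single tested concentration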). The settings on record: HIF-2a luciferase reporter luminescence, overnight, at 18.8 µM, stronger effect = higher value.
Test [15] is described as follows: HIF-1a luciferase reporter signal reduction – MiaPaCa-2 cells, single concentration, counter-screen for HIF-2a inhibitor project, confirmation (AID 651589;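 active = mean inhibition of the reporter signal across four replicates at the single tested dose of 50% or more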). The settings on record: MiaPaCa-2 HIF-1a luciferase reporter, desferoxamine, overnight; at 18.8 µM; stronger effect = higher value.
Test [16] addresses Tumor necrosis factor receptor superfamily member 10B (Homo sapiens) (UniProt O14763). Put plainly: compound enhancement of TRAIL-induced cell killing – NB7 cells plus caspase-8, luminescence, panel, dose response (AID 652002). The settings on record: NB7 neuroblastoma +caspase-8, TRAIL sensitization, luminescence viability, NB7+Caspase-8, with TRAIL, run 1; at 12.5 µM (top of the series).

For test [17] the target is unchanged. Described as above. The settings on record: NB7 neuroblastoma +caspase-8, TRAIL sensitization, luminescence viability, NB7+Caspase-8, with TRAIL, run 2; at 12.5 µM (top of the series).
Experiment in test [18]: as above
The settings on record: NB7 neuroblastoma +caspase-8, no TRAIL, compound-alone cytotoxicity counter-screen, luminescence viability, NB7+Caspase-8, run 1; at 12.5 µM (top of the series).

Experiment in test [19]: as above
The settings on record: NB7 neuroblastoma +caspase-8, no TRAIL, compound-alone cytotoxicity counter-screen, luminescence viability, NB7+Caspase-8, run 2; at 12.5 µM (top of the series).

For the compound `CCCCCn1c(=O)c(C(=O)Nc2c(C)n(C)n(-c3ccccc3)c2=O)c(O)c2ccccc21`, the inhibition (in general, the drop in the measured response relative to a control, in per cent) in test [1] is 42.9% (active). The activation (fluorescence interference) in test [2] was -2.75% (inactive). In addition, the IC50 (commonly the midpoint of a concentration-inhibition curve) in test [3] was > 100 µM (inactive).

`Cc1[nH]c2ccc(OC(F)(F)F)cc2c1CCNCc1cccc([N+](=O)[O-])c1`: the inhibition in test [4] and in [5] was 101% throughout.

Consider `O=C1NC(=O)N(Cc2ccco2)C(=O)/C1=C/C=C/c1ccco1`, for which the inhibition in test [4] and in [5] was 102% in each case.

`CC1(C)Cc2c(C#N)c(N3CCNCC3)nc(-c3ccco3)c2CS1`: the inhibition in test [6] was 68.9% (active); in [4], 101%; in [5], 101%.

Regarding `COc1ccccc1N=C1SCCCN1C`, the thermal shift relative to vanadate control in [7] is -0.51% (inactive).

Consider `CC(C)(C)n1nnnc1C(CCc1ccccc1)N1CCC(n2c(=O)[nH]c3ccccc32)CC1` (centres undefined), for which the values for the inhibition in [4] and in test [5] were 86.4% and 92.6%, respectively.

On to `COc1ccc(C(c2nnnn2-c2c(C)cccc2C)N2CCC(n3c(=O)[nH]c4ccccc43)CC2)cc1` (centres undefined), for which the inhibition in test [4] stood at 63.7%; in test [5], 63.1%.

Regarding `COc1ccc(-n2nnnc2C(c2cccc3ccccc23)N2CCC(n3c(=O)[nH]c4ccccc43)CC2)cc1` (centres undefined), in test [8], the inhibition was 14.7% (inactive).

Consider `CC[n+]1c(-c2ccccc2)c2cc(N)ccc2c2ccc(N)cc21`, for which the inhibition in [4] and in test [5] was 102% in each case.

For the compound `O=[N+]([O-])c1ccc(NC2CCN(Cc3ccccc3)CC2)c2ccncc12`, the inhibition in test [4] came out at 102%; in test [5], 99%.

For the compound `O=C1NC(=S)N(c2ccccc2F)C(=O)/C1=C\c1cccs1`, the values for the inhibition in [4] and in [5] were 102% and 99%, respectively.

In the case of `COc1cc2c3cc1Oc1c(OC)c(OC)cc4c1[C@H](Cc1ccc(cc1)Oc1cc(ccc1O)C[C@H]3N(C)CC2)N(C)CC4`, the inhibition in [9] was 29.8% (active).

With `NC(N)=N/N=C/c1ccc(N(c2ccccc2)c2ccccc2)cc1`, the inhibition in test [9] is 29.9% (active). Further, the activity in [10] is 75.5%; in test [11], 97.2%.

As to `O=Cc1cn(Cc2ccc([N+](=O)[O-])cc2)c2ccccc12`, the inhibition amounted to 1.6% in test [4] and 29.8% in [5].

As to `O=C1NC(=O)N(Cc2ccccc2)C(=O)/C1=C\C=C\c1ccco1`, the inhibition in [4] is 94.5%; in [5] it was 98.5%.

Turning to `O=C(CSC1c2ccccc2-c2ccccc21)N/N=C/c1ccccc1O`, the inhibition in test [9] was 27.7% (active); in test [4], 79.8%; in test [5], 66.1%; in test [12], 64.9%; in test [13], 74.1%.

Take `N#CC(C#N)=NNc1ccc(-n2ccc(C(F)(F)F)n2)cc1`: the inhibition in test [9] was 31.2% (active).

For `O=C1NC2C(=CC(O)C(O)C2O)c2cc3c(c(O)c21)OCO3` (centres undefined), the inhibition turned out to be 99.4% in test [4] and 94.9% in test [5].

As to `O=c1[nH]c(=O)n(CCc2ccc(F)cc2)c(O)c1/C=N/N1CCCCC1`, the thermal shift relative to vanadate control in test [7] is -3.71% (inactive).

As for `COc1ccc(CNCCc2c(C)[nH]c3ccc(OC(F)(F)F)cc23)c(OC)c1`, the inhibition in test [4] was 102%; in [5], 101%.

In the case of `O=C(O)CCn1cc(C=C2C(=O)NC(=S)NC2=O)c(-c2cccc(Br)c2)n1`, the thermal shift relative to vanadate control in test [7] was -19.9% (inactive).

Turning to `O=C1NC(=S)NC(=O)C1=Cc1cccn1-c1ccc(O)cc1`, the inhibition stood at 100% in test [4] and 101% in [5].

As to `CC1=CC(O)C(O)C2(C)C1CC1OC(=O)C(O)C3C(C)C(O)C4(O)OCC13C42` (centres undefined), the inhibition amounted to 95.8% in test [4] and 93.3% in test [5].

As to `Brc1ccc(-[n+]2c(-c3ccccc3)cc(-c3ccccc3)cc2-c2ccccc2)cc1`, the inhibition in [9] is 24.1% (active). Besides, the activity in test [10] amounted to 73%; in [11] it was 63%.

Regarding `CC(=CCOc1ccc2ccc(=O)oc2c1)C1=CC(=O)C(C)(C)O1`, the inhibition is -46% (inactive) in test [8], 44.2% (active) in [14] and 90.3% (active) in test [15].

For `CCOC(=O)c1cccc(-[n+]2c(-c3ccccc3)cc(-c3ccccc3)cc2-c2ccccc2)c1`, the inhibition in [9] was 33.2% (active). The activity in [10] is 49.7%; in test [11] it was 44%. Besides, the activity, % sensitization in test [16] turned out to be 6.7%; in [17] it was 9.91%; in test [18], 9.79%; in test [19], 5.11%.

Turning to `Clc1ccc(C(c2ccc(Cl)cc2)n2cc[n+](CC(OCc3ccc(Cl)cc3Cl)c3ccc(Cl)cc3Cl)c2)cc1` (centres undefined), the inhibition in [9] was 28.6% (active).

`Cn1cccc1/C=C1/C(=O)NC(=S)N(Cc2ccc(F)cc2)C1=O`: the inhibition in [4] stood at 101%; in [5] it was 100%.

As for `Cc1ccc(C)c(NP(=O)(Oc2ccccc2)Oc2ccccc2)c1`, the results for the inhibition in test [4] and in test [5] were 88.2% and 96.7%, respectively.

For `CCCCn1nnnc1C(CCSC)N1CCC(n2c(=O)[nH]c3ccccc32)CC1` (centres undefined), the values for the inhibition in test [4] and in test [5] were 72.5% and 71.8%, respectively.

In the case of `N#Cc1ccc(Cn2cc(C=O)c3ccccc32)cc1`, the inhibition in [4] is 90.2%; in test [5], 42.5%.

In the case of `COc1ccc(-n2nnnc2C(C2CC2)N2CCC(n3c(=O)[nH]c4ccccc43)CC2)cc1` (centres undefined), the inhibition stood at 93.8% in test [4] and 95.7% in [5].

Regarding `C[C@]12CC[C@H](O)C[C@H]1CC[C@@H]1[C@@H]2C[C@@H](O)[C@]2(C)[C@@H](C3=CC(=O)OC3)CC[C@]12O`, in [9], the inhibition is 34% (active). Moreover, the activity is 86.5% in [10] and 85.4% in test [11].

On to `O=Cc1cn(Cc2cccc(F)c2)c2ccccc12`, for which the inhibition in [4] worked out at 50.1%; in test [5] it was 75.9%.

Regarding `CNCC(O)c1cc(OCc2ccccc2)c(OCc2ccccc2)cc1F` (centres undefined), the inhibition in test [4] and in test [5] was 102% in each case.

For the compound `O=Cc1cn(Cc2ccc(F)cc2)c2ccccc12`, the inhibition is 26.6% in test [4] and 60.7% in test [5].
